# Test results published in PubChem BioAssay AID588511 (Johns Hopkins Ion Channel Center, 2011).
# About 3,600 (1.2%) of roughly 310,000 compounds were called active.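 Rule for the calls: active = ratio plate-corrected score three or more library SD toward inhibition, starting fluorescence score within five deviations; inactive = the rest.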 What follows is part of a selection rich in actives, with near analogues and random picks from the rest.
# Target: Anoctamin-1 (Mus musculus) (UniProt Q8BHY3)
# Assay: TMEM16A chloride channel inhibitors, primary screen, cell-based, HTS (AID 588511);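 for normalized B-score (activity score, 25-100; higher = stronger inhibition): score derived from kinetic fluorescence span divided by baseline fluorescence per well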
# Settings: HEK293 TMEM16A/YFP iodide influx fluorescence, ionomycin; at 10 µM
# Sequence of Anoctamin-1 (Mus musculus) (Q8BHY3 whole entry, looked up): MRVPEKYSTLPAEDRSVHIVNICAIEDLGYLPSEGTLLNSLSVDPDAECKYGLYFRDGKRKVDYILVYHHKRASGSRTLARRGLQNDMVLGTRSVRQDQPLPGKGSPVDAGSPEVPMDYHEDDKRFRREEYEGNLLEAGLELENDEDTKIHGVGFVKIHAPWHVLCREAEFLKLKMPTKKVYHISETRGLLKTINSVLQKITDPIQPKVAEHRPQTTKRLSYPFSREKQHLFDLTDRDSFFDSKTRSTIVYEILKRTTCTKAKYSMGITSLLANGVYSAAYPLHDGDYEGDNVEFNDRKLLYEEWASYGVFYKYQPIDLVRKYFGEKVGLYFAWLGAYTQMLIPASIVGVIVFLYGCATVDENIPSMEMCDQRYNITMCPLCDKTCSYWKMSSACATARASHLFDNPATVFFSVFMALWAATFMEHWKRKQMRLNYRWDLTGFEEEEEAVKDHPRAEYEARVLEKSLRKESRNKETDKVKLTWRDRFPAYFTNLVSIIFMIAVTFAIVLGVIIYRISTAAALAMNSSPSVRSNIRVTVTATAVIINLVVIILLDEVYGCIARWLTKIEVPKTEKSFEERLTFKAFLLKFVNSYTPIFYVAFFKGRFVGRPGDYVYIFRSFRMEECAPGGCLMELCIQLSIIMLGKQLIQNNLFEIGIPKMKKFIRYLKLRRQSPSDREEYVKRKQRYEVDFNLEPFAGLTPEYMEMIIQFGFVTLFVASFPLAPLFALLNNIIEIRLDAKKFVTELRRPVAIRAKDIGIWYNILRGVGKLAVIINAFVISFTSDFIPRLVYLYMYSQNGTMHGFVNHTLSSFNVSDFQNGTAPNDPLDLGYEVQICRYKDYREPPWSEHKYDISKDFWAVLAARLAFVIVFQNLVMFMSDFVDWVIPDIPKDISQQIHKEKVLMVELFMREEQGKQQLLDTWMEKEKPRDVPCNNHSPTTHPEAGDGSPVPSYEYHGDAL
row,Compound,"normalized B-score (activity score, 25-100; higher = stronger inhibition)"
1,COc1ccc(-c2csc(NC(=O)COC(=O)Cc3ccc(Cl)cc3Cl)n2)cc1,inactive
2,CC(=O)Nc1cccc(OCC(=O)/C=C2\N(C)c3ccccc3C2(C)C)c1,100 (active)
3,CN(c1ccccc1)S(=O)(=O)c1ccc(Cl)c(C(=O)OCC(N)=O)c1,inactive
4,COc1ccc(CN2CCNC(=O)C2CC(=O)N(C)Cc2ccccn2)cc1OC (stereo not drawn),inactive
5,CN(Cc1cccnc1)C(=O)c1cc(COc2ccc3ncccc3c2)on1,100 (active)
6,O=C(NC(Nc1nc2ccc([N+](=O)[O-])cc2s1)(C(F)(F)F)C(F)(F)F)c1ccccc1,100 (active)
7,CCOc1cc(/C=N/NC(=O)c2cccc(S(=O)(=O)N3CCOCC3)c2)ccc1OCC(=O)N(C)C,inactive
8,COc1ccc(C(=O)NC(=S)NNC(=O)c2c(-c3ccccc3)noc2C)cc1,100 (active)
9,O=C(N/N=C1\CCSC1)c1cc(Cl)ccc1O,inactive
10,Cc1ccc(C2(C(F)(F)F)N=C3Sc4cc(C)cc(C)c4N3C(=O)N2)cc1 (stereo not drawn),inactive
11,COc1ccc(S(=O)(=O)N2CCN(C(=S)NCC3CCCO3)CC2)cc1OC (stereo not drawn),inactive
12,CCCN1CC=C2C(C#N)=C(N)C(C#N)(C#N)C(c3cc(OC)ccc3OC)C2C1 (stereo not drawn),inactive
13,O=C(NCCCN1CCCC1=O)C(=O)NCC1OCCN1S(=O)(=O)c1ccc(Br)cc1 (stereo not drawn),inactive
14,Cc1cc(=O)oc2c3c(cc(OCC(=O)N[C@H](C(=O)O)c4ccccc4)c12)OC(C)(C)CC3,inactive
15,Cc1ccc(CNC(=O)C2CCCN2C(=O)NCc2ccccc2)cc1 (stereo not drawn),inactive
16,O=S(=O)(ON(c1ccccc1)S(=O)(=O)c1ccccc1)c1ccccc1,inactive
17,COc1ccc(SC[C@H](Cc2ccccc2)N2CCN(CCc3ccccc3)CCC2=O)cc1,inactive
18,O=C(CN1C(=O)C2C3C=CC(C3)C2C1=O)Nc1nc(-c2ccccn2)cs1 (stereo not drawn),inactive
19,CCC(=O)c1ccc(OCC(=O)Nc2ccc3nc(C)sc3c2)cc1,inactive
20,Fc1ccc(CSc2nnc(-c3cc4c(s3)-c3ccccc3CC4)o2)cc1,100 (active)
21,O=C(NC(=S)Nc1ccc(S(=O)(=O)N2CCOCC2)cc1)c1ccccc1[N+](=O)[O-],inactive
22,CC1(C)CC(N2CCN(C(c3ccccc3)c3ccccc3)CC2)=CC(=[N+]2CCCCC2)C1,100 (active)
23,O=C(Nc1ccc(S(=O)(=O)N2CCCCC2)cc1)C1CC(=O)N(c2ccc(F)cc2)C1 (stereo not drawn),inactive
24,N#CCSc1nc2c(c(=O)n1Cc1ccccc1)C1(CCCC1)Cc1ccccc1-2,inactive
25,COc1ccc(C(=O)NC2CCCc3c2cnn3-c2cccc(C)c2C)c(OC)n1 (stereo not drawn),100 (active)
26,COc1cc(C(=O)N(C)Cc2cccc(OC)c2OC)ccc1OCC(=O)Nc1cccc(C(F)(F)F)c1,100 (active)

row,Compound,"normalized B-score (activity score, 25-100; higher = stronger inhibition)"
1,Cc1ccnc(NC(=O)C2CCN(S(=O)(=O)c3c(C)c(C)cc(C)c3C)CC2)c1,inactive
2,Cc1nc(CNS(=O)(=O)c2cccnc2)cs1,inactive
3,CC(Sc1nnc(Cc2ccc([N+](=O)[O-])cc2)o1)C(N)=O (stereo not drawn),inactive
4,COCc1c(C(=O)OCc2c(C)noc2C)oc2ccccc12,inactive
5,S=C(Nc1ccc(Br)cc1Cl)NC1CCN(Cc2ccccc2)CC1,inactive
6,O=c1[nH]c(SCc2cccc(F)c2)nc2ccccc12,inactive
7,Cc1cc(=O)oc2c1c(C)nn2-c1ccc(Cl)cc1,inactive
8,CN(C)c1cc(-c2ccc(F)cc2)oc(=O)c1Cl,inactive
9,CCn1c(SCc2cccc(C(=O)O)c2)nnc1-c1ccc(Cl)cc1,inactive
10,COc1ccc(N2CCN(C(=O)CNC(=O)c3ccc(Br)o3)CC2)cc1,inactive
11,O=C1NCCn2nc3ccccc3c21,inactive
12,CCCOn1c(-n2nc(C)cc2C)nc2ccccc2c1=O,inactive
13,CC(=O)Nc1ccc(Sc2ccccc2C(=O)N2CCCC2)cn1,inactive
14,COc1ccc(-c2nc(CCNC(=O)c3ccc(Br)o3)cs2)cc1,100 (active)
15,c1ccc(-c2cc3c(NCC4COc5ccccc5O4)ncnc3s2)cc1 (stereo not drawn),100 (active)
16,COc1ccccc1S(=O)(=O)c1c(C)cc(C)[nH]c1=O,inactive
17,Cc1ccc(NC(=O)CN(C)CC(=O)Nc2cccc(F)c2)cc1[N+](=O)[O-],100 (active)
18,Cc1ccc(N2CC(C(=O)Nc3ccc(S(=O)(=O)N4CCCC4)cc3)CC2=O)cc1C (stereo not drawn),inactive
19,CNC(=O)c1[nH]cnc1C(=O)N[C@@H](CC(C)C)C(=O)OC(C)(C)C,inactive
20,COc1cc(CC(=O)Nc2nc(-c3ccc(F)c(F)c3)cs2)cc(OC)c1OC,25 (active)
21,O=C(N[C@@H](Cc1ccccc1)C(=O)OCc1ccccc1)c1nc[nH]c1C(=O)N[C@@H](Cc1ccccc1)C(=O)OCc1ccccc1,inactive
22,Cc1ccc(OCC(=O)Nc2ccc3oc(=O)ccc3c2)cc1C,inactive
23,Cc1cc(NC(=O)[C@H](C)NC(=O)c2ccco2)ccc1Br,inactive
24,O=C(N/N=C/c1cc(Cl)cc([N+](=O)[O-])c1O)C(O)(c1ccccc1)c1ccccc1,100 (active)
25,O=C1NC(c2ccccc2)=NC1(Nc1ccccn1)C(F)(F)F (stereo not drawn),inactive
26,O=C(Nc1cccnc1)c1noc2c1CCCCC2,inactive

row,Compound,"normalized B-score (activity score, 25-100; higher = stronger inhibition)"
1,O=C(NCc1ccc(F)cc1)C(c1ccccc1)N(C(=O)c1csnn1)C1CC1 (stereo not drawn),inactive
2,CN(C)/C=N/c1cc(=O)n(C)c(=O)n1CC1CC1,inactive
3,O=C(c1cc(COc2ccc(F)c(F)c2)on1)N1CCOCC1,inactive
4,COc1ccc(CCNC(=O)C2CCCN2C(=O)Nc2ccccc2)cc1OC (stereo not drawn),inactive
5,CCn1c(SCC(=O)NCC2CCCO2)nc2cc(S(=O)(=O)N3CCCCC3)ccc21 (stereo not drawn),inactive
6,CC(C(=O)NC1CCS(=O)(=O)C1)N1C(=O)/C(=C/c2ccc(Cl)cc2)SC1=S (stereo not drawn),inactive
7,O=C(NC(=S)Nc1ccccc1C(=O)O)c1ccc(-c2ccc(Br)cc2)o1,100 (active)
8,COc1ccc(-c2nnc(SCC(=O)c3ccc4c(c3)OCCO4)o2)cc1,inactive
9,CC1Cc2ccccc2N1S(=O)(=O)c1c(N)n(C)c(=O)n(C)c1=O (stereo not drawn),inactive
10,CC(=O)NCCC(=O)Nc1nc(-c2ccc3c(c2)OCCO3)cs1,inactive
11,COc1cc(C(C(=O)NC2CCCC2)N(C(=O)c2ccco2)c2ccccc2C(C)=O)cc(OC)c1OC (stereo not drawn),inactive
12,COc1ccccc1NC(=O)CCCc1c[nH]c2ccccc12,inactive
13,Cn1cncc1COC(=O)c1ccc(Cl)cc1,inactive
14,CSCc1ccc(C(=O)Nc2cc(C)cc(C)c2)cc1,inactive
15,Cc1ccc(S(=O)(=O)N[C@@H](Cc2ccccc2)C(=O)N2CCC(C(=O)N[C@H](C(=O)O)C(C)O)CC2)cc1 (stereo partly drawn),inactive
16,CN1/C(=C\C(=O)c2oc3ccccc3c2N)C(C)(C)c2ccccc21,inactive
17,OCC[C@H]1C[C@@H](O)[C@H](O)[C@@]2(OCCc3ccccc32)O1,inactive
18,CN(C)c1ccc(/C=C2\NC(=S)N(Cc3ccccc3)C2=O)cc1,inactive
19,S=c1[nH]nc(NCCc2ccccc2)s1,inactive
20,Cn1cnc(C(F)(F)F)c1-c1ccc([N+](=O)[O-])cc1,inactive
21,S=C(Nc1ccc(Br)cc1)NC1CCN(Cc2ccccc2)CC1,25 (active)
22,Clc1ccc(-c2nnc(SCc3nc4ccccc4s3)o2)cc1,inactive
23,Cc1nc2c(C(=O)NCc3ccc4c(c3)OCO4)c[nH]n2c(=O)c1Cc1ccccc1F,100 (active)
24,C=C(C)Cn1c(C)cc(C)c(S(=O)(=O)c2ccccc2C)c1=O,100 (active)
25,COc1ccc(Nc2ncnc3sc(-c4ccccc4)cc23)c(OC)c1,inactive
26,C#CCOCCOCCOCCNc1nc(N2CCN(C(=O)CCCCCCCCCCNC(=O)Cn3cc(CCCCCN)nn3)CC2)nc(N2CCN(C(=O)CCCCCCCCCCNC(=O)[C@H](CO)n3cc(CCCSC)nn3)CC2)n1,inactive

row,Compound,"normalized B-score (activity score, 25-100; higher = stronger inhibition)"
1,O=C(COC(=O)CNS(=O)(=O)c1ccccc1)NC12CC3CC(CC(C3)C1)C2,inactive
2,CN(C)c1cc[n+](Cc2ccccc2)cc1,25 (active)
3,CCCc1cc(=O)[nH]c(SCC(=O)c2c(N)n(CC(C)C)c(=O)n(C)c2=O)n1,inactive
4,COc1ccc2oc(C(=O)NCC(Cc3ccccc3)N(C)C)c(C)c2c1 (stereo not drawn),inactive
5,COc1ccc(C(C#N)N2N=C(C)CC2(C)C)cc1 (stereo not drawn),inactive
6,COc1ccc(-c2nn(C)c(=O)c3ccccc23)cc1NC(=O)COc1ccccc1,inactive
7,Cc1ccc(C2C3=C(Nc4[nH]n(-c5ccccc5)c(=O)c42)c2ccccc2C3=O)cc1 (stereo not drawn),inactive
8,O=C(CSC(=S)N1CCCCC1)c1c(F)cccc1F,inactive
9,CCOc1ccc(S(=O)(=O)N2CCCC(C(=O)N3CCC(C(N)=O)CC3)C2)cc1Cl (stereo not drawn),inactive
10,C=C(C)C(=O)Nc1cccc(C(C)=O)c1,inactive
11,CC(C)OCCCNC(=O)c1cc(Sc2ccc(F)cc2)nc2ccccc12,inactive
12,COc1cccc(OC)c1C(=O)Nc1c(C(=O)N2CCN(c3ccccn3)CC2)oc2ccccc12,inactive
13,COc1ccc(NC(=O)C2CCN(S(=O)(=O)c3ccc4[nH]c(=O)oc4c3)CC2)c(OC)c1,inactive
14,N#CC1=C(SCc2ccc(C#N)cc2)N=C(N)C(c2nc(-c3ccccc3)cs2)C12CCCCC2 (stereo not drawn),inactive
15,c1ccc(-c2nnc(SCc3nc4ccccc4[nH]3)o2)cc1,25 (active)
16,COc1ccc(S(=O)(=O)N(CCCN2CCCC2=O)Cc2cc3c(C)ccc(C)c3[nH]c2=O)cc1,inactive
17,C=CCn1c(SCC(=O)Nc2nc3ccccc3s2)nnc1-c1ccccc1O,100 (active)
18,COc1ccccc1C1C2=C(COC2=O)Nc2cc3c(cc21)OCO3 (stereo not drawn),inactive
19,OCC[C@H]1C[C@@H](O)[C@H](O)[C@]2(OCCCc3ccccc32)O1,inactive
20,COc1ccc(C(C#N)(CC(=O)O)c2cnccn2)cc1OC (stereo not drawn),inactive
21,CCOC(=O)C1=C(c2ccc(OC)cc2)C(=O)c2ccccc2C1=O,inactive
22,CN1OC(COC(=O)c2ccc(Cl)cc2)CC1c1ccccc1 (stereo not drawn),100 (active)
23,CS(=O)(=O)N1CCN=C1SCc1ccc(F)cc1,inactive
24,Cc1cccc(C(=O)Nc2ccc(Oc3cnccn3)cc2)c1,inactive
25,Cc1ccc(N2CC(C(=O)N3CCC4(CC3)CC(=O)c3ccccc3O4)CC2=O)cc1C (stereo not drawn),inactive
